From PubChem
Most compounds without a hit are left out; they make up all but 12% or so of the library.
G9a inh: blocks human histone lysine methyltransferase G9a. G9a H3K9 monomethylation, AlphaScreen, 2 h. Q96KQ7. Potency, µM (highest dose often 102 µM), for the others: at the highest dose activity, negative = inhibition, usual class: inhibitors. 350,000 tested, 8.8% active. AID 504332; also: potency is read from the fitted curve at half-maximal effect; % is scaled to controls: 0 for no effect and ±100 for the full control effect; nearly all actives have a fitted effect of over 75% in size
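Step 1: enzyme (final 20 nM) with compound, 15 min RT. Step 2: substrate peptide 500 nM and SAM 20 uM, 2 h RT. Step 3: anti-H3K9me1 antibody and AlphaScreen beads, 10 min, then plate read.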
BAZ2B block: blocks human BAZ2B | Q9UIF8 | AlphaScreen BAZ2B-H3K14Ac peptide displacement | Potency, µM (titrated, usually from 114 µM), inactives show top-dose activity change, negative = inhibition, hits mostly inhibitors | 360,000 tested, 4.4% active; also: potency is read from the fitted curve at half-maximal effect; % is scaled to controls: 0 for no effect and ±100 for the full control effect; nearly all actives have a fitted effect of over 60% in size
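Multi-concentration screen (max 110 uM) measuring displacement of acetylated histone H3 peptide from BAZ2B by AlphaScreen, using 50 nM protein, 50 nM peptide and 10 ug/mL streptavidin donor plus Ni-chelate acceptor beads.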
PLK1 PBD block: inhibitors of human PLK1 polo-box domain binding; Plk1 PBD binding of FITC phosphopeptide, fluorescence polarization; Potency, µM, inactives show max response, negative = inhibition, actives largely listed as inhibitors; 360,000 tested, 2.8% active; AID 720504; also: potency is read from the fitted curve at half-maximal effect; series mostly up to about 57 µM; % is scaled to controls: 0 for no effect and ±100 for the full control effect; nearly all actives have a fitted effect of over 65% in size
PI5P4K alpha inh: PI5P4K alpha (human) kinase inhibition; P48426; PI5P4Kalpha enzyme, ADP-Glo luminescence, 60 min; hits give low values; max response, %; 330,000 tested, 1.2% active; AID 652105; active = max response of -50% or lower; inconclusive = between -30% and -50%; inactive = -30% or higher; also: value at the top dose of about 77 µM; % is scaled to controls: 0 for no effect and ±100 for the full control effect
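Single end-point luminescence (ADP-Glo) quantified ADP from PI5P4Kalpha turnover; ATP 5 microM final, 1 h at RT, 0.1% CHAPS and 0.28 mM EGTA in HEPES pH 7.4.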
HP1b binding inh: HP1-beta chromodomain-methylated histone interaction inhibition; P83916; AlphaScreen HP1-beta / biotin-H3K9me3 peptide binding; Potency, µM (series often up to 114 µM), without a hit: top-dose activity change, negative = inhibition, hits mostly inhibitors; 390,000 tested, 0.56% active; also: potency is read from the fitted curve at half-maximal effect; nearly all actives have a fitted effect of over 70% in size
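AlphaScreen: HP1-beta (50 nM) preformed 30 min with biotin-H3(1-18)K9me3 peptide (50 nM) in PBS pH 7.4, 0.01% Tween-20. Compound added for 30 min at RT, then streptavidin donor/nickel chelate acceptor beads (10 ug/mL) for 30 min.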
JMJD2A Tudor: JMJD2A Tudor domain (human) inhibition; Potency, µM (top dose mostly 114 µM), without a hit: top-dose activity change, negative = inhibition, hits mostly inhibitors; 390,000 tested, 4.4% active; AlphaScreen JMJD2A-Tudor / H3K4me3 peptide binding; also: potency is read from the fitted curve at half-maximal effect; % is scaled to controls: 0 for no effect and ±100 for the full control effect; nearly all actives have a fitted effect of over 50% in size
ADP-Glo interf: ADP-Glo luciferase interference, PI5P4K counter-screen; shares compounds with PI5P4K alpha inh; ADP-Glo detection counter-screen, luciferase luminescence, no enzyme; Potency, µM (highest dose often 76.9 µM), inactives show at the highest dose activity change, negative = inhibition, hits mostly inhibitors; 1,100 tested, under 10 active
Numbers without * were called inactive; u = inconclusive; x = no result given; [ ] = dose if it differs, or a comment. Unless noted, calls follow the shape of the dose curve; as a rule, active = well fitted curve in the direction sought with a large enough effect; inconclusive = small, poorly fitted or top-dose-only effect, or another doubt; inactive = no such curve, though single readings can be large; an effect the other way counts as inactive or inconclusive.

SMILES | G9a inh | BAZ2B block | PLK1 PBD block | PI5P4K alpha inh | HP1b binding inh | JMJD2A Tudor | ADP-Glo interf
Cc1sc2ncn(CC(=O)N3CCC(C(N)=O)CC3)c(=O)c2c1S(=O)(=O)N1CC(C)CC(C)C1 (configuration not stated) | -1% | 3% | -5% | -90* | -95% | 100µM* | -10%
COc1cccc(CNc2ccccn2)c1O | -2%[0.501 µM] | 3% | -8% | -3 | 26% | -18% | x
COCCN(CC(=O)NCC1CCCO1)C(=O)CCC(=O)Nc1ccccn1 (configuration not stated) | -2% | -21% | 4.7µM* | -51* | -15% | u | 1%
CCCCN1CN(S(=O)(=O)c2cccs2)c2nc3ccccc3nc21 | u | 9% | x | x | x | x | x
COc1ccc(C(=O)NCCSc2ccccc2)cc1OC | -6% | -15% | 3.4µM* | -87* | -14% | 11µM* | -12%
CC(=O)Nc1ccc(NC(=S)Nc2ccc(Br)cc2)cc1 | 6% | -13% | -15% | -75* | -17% | -27% | -3%
O=C(Cc1ccc(S(=O)(=O)N2CCOCC2)s1)Nc1nc2c(s1)CCCC2 | x | 18µM* | u | -66* | u | 56µM* | -3%
Cc1cccc(S(=O)(=O)NC2CCN(C#N)C2)c1 (configuration not stated) | x | x | x | x | x | -4% | x
COc1ccc2c([N+](=O)[O-])c(Cl)[nH]c2c1 | 25µM* | 79µM* | -26% | -57* | u | 56µM* | 0%
CN1CCN(c2ncc3nc(-c4ccccc4)c(=O)n(C)c3n2)CC1 | 7%[0.501 µM] | x | x | x | x | x | x
COc1ccc(-c2nc(CSCC(=O)NC3CCN(Cc4ccccc4)CC3)c(C)o2)cc1OC | -8%[59 µM] | -22% | -4% | 0 | 45% | 3% | x
Cc1ccc([N+](=O)[O-])cc1NC(=O)CNC1CCCCC1 | x | 16% | -5% | -1 | 35% | 10%[57.1 µM] | x
O=C(NCC1CCCCC1)c1cccc([N+](=O)[O-])c1 | x | u | 1% | -62* | 37% | -10% | 1%
COc1ccc(Cn2nnc3c(=O)[nH]c(C4CCN(C(=O)c5ccc(C)cc5)CC4)nc32)cc1OC | 12%[59 µM] | -3% | x | x | 15% | -15% | x
Cc1ccccc1NC(=O)Cc1nc(COC(=O)c2ccc(NC(N)=O)cc2)cs1 | x | x | 11% | -56* | 14% | -8% | -3%
Cc1nc2ccccc2nc1OCC(=O)NCc1ccc2c(c1)OCO2 | 6% | -5% | 2.7µM* | -62* | -11% | u | -14%
CCc1nnc(NC(=O)c2ccc(S(C)(=O)=O)cc2)s1 | x | -5% | 9.5µM* | -53* | 1% | -30%[11.4 µM] | -1%
Cc1cc(NC(=O)c2cc(S(=O)(=O)N3CCCCC3)ccc2C)no1 | x | x | -10% | -54* | 35% | -33% | -8%
COCCNC(=O)C(=O)NNS(=O)(=O)c1ccc(Cl)cc1 | x | 18% | 2% | -6 | 45% | -1% | x
CCC(=O)Oc1ccc(C(=O)Nc2c[nH]c(=O)[nH]c2=O)cc1 | 22%[59 µM] | 7% | -14% | -53* | 23% | -6% | -6%
Cc1ccc(CNC(=O)c2oc3c(c2C)-c2nn(Cc4ccc(Cl)cc4)cc2CC3)cc1 | 1%[59 µM] | -2% | x | x | 53% | -3% | x
CCNc1ncc2nc(-c3ccccc3)c(=O)n(CCOC)c2n1 | 1%[0.501 µM] | x | x | x | x | x | x
COc1cc(Cn2c3ccc(NC(=O)CCc4ccccc4)cc3c(=O)n2C)ccc1F | x | x | -7% | -64* | x | x | -2%
COc1ccc(-c2cccc(NS(=O)(=O)c3cccc([N+](=O)[O-])c3)c2)nn1 | u | 3% | -12% | -10 | -11% | -22% | x
CCN1CCN(C(=O)NC(c2ccc(C)c(F)c2)C(Cl)Cl)CC1 (configuration not stated) | u | -8% | -8% | -1 | 19% | -8% | x
CSc1ncccc1C(=O)Nc1ccc(OC(F)(F)F)cc1 | 13% | 0% | 34µM* | -58* | 20% | 11µM* | 2%
